# 697 NFkB inh: lowers PMA/ionomycin-induced NF-kB signal in 697 B cells; 697 B-cell NF-kB luciferase reporter, 16 h; inhibition, % at 4 µM; hit rate 0.33% among 330,000; in the data active = inhibition above about 35%
# Shn3 3UTR inh: inhibitors of Schnurri-3 3'UTR reporter in osteoblasts; Clone20 osteoblast Shn3 3'UTR firefly luciferase, 24 h; inhibition, % at 12.5 µM; hit rate 0.52% among 360,000;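 active = mean inhibition of at least 75% with every replicate also reaching 75%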;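 note: 0% = median of neutral control wells and 100% = pilot-screen positive control compound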
# Beta cell apopt: beta cell apoptosis inhibition; hit rate 0.8% among 300,000; protection from apoptosis, % (no concentration beside the values); INS-1E cytokine-induced death, ATP luminescence, 48 h; percent of positive-control rescue, neutral wells zero;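 active = Every replicate reaches about 75%, or at least half do and their mean reaches it too, limit read from the data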;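 note: 0% = cytokine-treated negative control wells and 100% = positive control rescue; higher means more ATP so stronger rescue from cytokine killing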
# Calb FLC: C. albicans growth modulation with fluconazole. hit rate 0.57% among 300,000. AID 1979. growth inhibition, % (test concentration not listed). C. albicans CaCi-2 (fluconazole-resistant clinical isolate) + fluconazole, Alamar Blue growth, 48 h;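 active = growth inhibition above about 58% in most replicates, limit read from the data, passing the limit was not always enough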;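 note: all wells also contain fluconazole at 8 µg/ml as a sub-toxic cotreatment; 0% = median of DMSO wells and 100% = median of geldanamycin control wells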
# Jurkat NFkB inh: inhibitors of the PMA/ionomycin-induced NF-kB reporter in Jurkat cells. PMA/ionomycin-induced NF-kB luciferase reporter, luminescence. inhibition, % at 4 µM. hit rate 0.53% among 330,000. AID 435003; in the data active = inhibition above about 50%
# Jurkat NFkB conf: inhibitors of the PMA/ionomycin-induced NF-kB reporter in Jurkat cells, retest; shares compounds with Jurkat NFkB inh; Jurkat NF-kB luciferase, 16 h; inhibition, % at 4 µM; hit rate 27% among 2,700;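 active = inhibition reaching about 45% at 4 µM in either replicate, limit read from the data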;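 note: plate controls were PMA/ionomycin stimulated DMSO wells for no effect and unstimulated DMSO wells for full effect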
# * marks the source's active call; other numbers are inactive results; x = no result shown. In the library only some 2% were active in any assay of this set; here they are far more common.
SMILES,697 NFkB inh,Shn3 3UTR inh,Beta cell apopt,Calb FLC,Jurkat NFkB inh,Jurkat NFkB conf
Cc1cc(NC(=O)CSc2nc(C(C)(C)C)nc3ccccc23)no1,-61.6,0.9,1.5,-30.3,56.6*,19.8
COc1ccc(-c2noc(CCC(=O)N3CCN(c4cccc(C)c4C)CC3)n2)cc1,5.0,-3.2,x,x,x,x
CN(C)c1ccc(N=Nc2ccc3ncccc3c2)cc1,x,-5.5,x,x,x,x
Cc1ccc(S(=O)(=O)N2CCN(C(=O)COC(=O)/C=C/c3ccc(OC(F)F)cc3)CC2)cc1,x,8.7,x,x,x,x
C/C(=N\O)c1ccc(Cl)cc1Cl,-1.7,-3.9,-2.2,3.9,-1.5,x
CCN(CC)c1ccc2nc3ccc(N)cc3[n+](-c3ccccc3)c2c1,20.2,90.3*,x,x,82.8*,68.4*
Cc1nn(CC(=O)NCCCN2CCCC2=O)c(C)c1[N+](=O)[O-],5.2,-7.4,2.0,x,8.8,x
Cc1[nH]c2ccc(C(=O)NC3CCC(C)CC3)cc2c1C (stereo unspecified),-75.8,-134.8,3.9,-3.5,-70.2,x
O=C(NCc1cccs1)C1CCN(c2ccc(S(=O)(=O)N3CCOCC3)cc2Cl)CC1,-75.2,30.6,17.0,9.6,75.9*,53.9*
CC(=O)c1ccccc1NC(=O)c1cc(S(=O)(=O)N2CCOCC2)ccc1N1CCCC1,5.5,14.8,-3.5,x,-0.3,x
Cc1ccc(CN=C2Nc3ccccc3CS2)cc1,-208.3,-8.4,5.8,-46.7,-170.8,-80.3
O=C(Nc1cccnc1)c1ccc(COc2cc(Cl)ccc2Cl)o1,-1.3,37.8,-3.8,-6.7,57.0*,8.3
COc1ccccc1CNC(=O)COC(=O)c1ncc(Cl)c(Cl)c1Cl,-10.2,4.8,0.1,11.7,9.2,x
CC(C)(C)C(=O)Nc1cc2nn(-c3ccccc3)nc2cc1Cl,x,84.1,x,x,x,x
COc1ccc(C=O)cc1COc1ccc([N+](=O)[O-])c(C)c1,24.3,-19.7,-0.8,-12.2,45.3,x
C=C1C(=O)O[C@@H]2[C@H]1[C@@H](OC(=O)/C(C)=C/C)C/C(C)=C\C(=O)/C=C(\C)[C@@H]2O,-200.5,-31.3,45.4,-4.3,88.1*,34.5
O=C(COc1ccccc1)Nc1cccc(-c2nc3cc4ccccc4cc3[nH]2)c1,-154.6,-73.9,33.5,109.1*,-231.3,-119.5
Cc1nc2cc(NC(=O)c3ccc(Br)s3)ccc2s1,-14.5,-14.5,-3.5,1.3,-220.9,-55.2
O=C(CCC(=O)N1CCc2ccccc2C1)NCCc1ccc(Cl)cc1,3.8,7.3,0.2,30.0,-1.3,x
Cc1n[nH]c2c([N+](=O)[O-])c(=O)[nH]c(=O)n12,x,-6.4,x,x,x,x
COC(=O)c1cccc(NC(=O)NC(=O)c2ccc(Cl)cc2)c1,-33.5,-20.4,7.9,2.5,85.9*,2.9
CCCCNC(=O)C1(C)CCC(=O)N1CCOC (stereo unspecified),x,10.4,x,x,x,x
CCCCCOc1ccc(CN2CCOCC2)cc1Cl,-98.3,-126.0,3.2,-37.1,-96.2,x
CN(C)/C=C/C(=O)c1ccc(Cl)cc1Cl,8.2,-3.0,-0.6,-0.6,-0.5,x
O=C(Nc1ccc(Br)cc1)c1cc(-c2ccncc2)nc2ccccc12,-31.7,-2.2,0.7,x,57.2*,27.6
SMILES,697 NFkB inh,Shn3 3UTR inh,Beta cell apopt,Calb FLC,Jurkat NFkB inh,Jurkat NFkB conf
CCc1sc(C(=O)N2CCc3ccccc32)cc1C,-166.9,-62.2,10.1,-28.0,-192.1,-102.5
OCC1(Cc2ccc(Cl)cc2)CCN(CCCc2ccccc2)CC1,-16.5,-10.5,-4.5,-10.5,-6.2,x
CC(=O)Nc1cccc(NC(C)=C(C#N)C#N)c1,-21.6,-7.3,-2.3,23.7,6.8,x
Cc1cccc(C(=O)N[C@H](C(=O)Nc2nnc(C3CC3)s2)C(C)C)c1,-9.2,-5.1,-4.7,-0.5,7.5,x
CCN(CC)c1ccc(NC(=O)c2ccc(Br)o2)cc1,-91.5,-32.6,11.5,-1.8,-153.4,-63.0
OCCOCCN1CCN(C2=Nc3ccccc3Sc3ccccc32)CC1,7.6,-1.9,-7.8,-20.9,-4.3,x

# Compound activity (PubChem)
